TCR-CD3 inh – inhibitors of human TCR-CD3 interaction; TAMRA-labeled TCR probe fluorescence, biochemical; inhibition, % at 9.4 µM; AID 651800; 360,000 compounds, 0.37% hits; in the data active = inhibition above about 19%;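 also: recombinant mutant TCR 2C K166C tagged with TAMRA read by polarization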
PAFAH1B3 inh – inhibitors of human PAFAH1B3. Q15102. recombinant PAFAH1B3, FP-rhodamine probe, fluorescence polarization. inhibition, % at 3.39 µM. 340,000 compounds, 0.28% hits. AID 492972;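 active = inhibition above the screen-wide average of all tested compounds plus 3 SD, cut at about 25% in these data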
Target sequence (Q15102 whole entry, looked up): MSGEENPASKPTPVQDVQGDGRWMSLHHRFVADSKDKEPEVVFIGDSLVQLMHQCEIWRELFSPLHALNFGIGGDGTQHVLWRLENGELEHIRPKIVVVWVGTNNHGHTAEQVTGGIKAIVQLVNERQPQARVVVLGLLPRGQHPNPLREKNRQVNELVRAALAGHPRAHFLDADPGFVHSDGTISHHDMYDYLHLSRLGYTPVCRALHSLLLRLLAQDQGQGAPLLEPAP
PAFAH2 inh – PAFAH2 (human) inhibition; recombinant PAFAH2, FP-rhodamine activity probe, fluorescence polarization; inhibition, % at 3.39 µM; Q99487; 340,000 compounds, 0.99% hits;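 active = inhibition above the mean over all tested compounds plus 3 SD, cut at about 30% in these data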;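 also: inhibitors block probe labeling of enzyme so polarization drops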
PAFAH1B2 FP inh – inhibitors of human PAFAH1B2. P68402. recombinant PAFAH1B2, FP-rhodamine activity probe, fluorescence polarization. inhibition, % at 3.39 µM. 340,000 compounds, 1.2% hits;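 active = inhibition above the mean of all tested compounds plus 3 SD, cut at about 24% in these data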
Target sequence (P68402 whole entry, looked up): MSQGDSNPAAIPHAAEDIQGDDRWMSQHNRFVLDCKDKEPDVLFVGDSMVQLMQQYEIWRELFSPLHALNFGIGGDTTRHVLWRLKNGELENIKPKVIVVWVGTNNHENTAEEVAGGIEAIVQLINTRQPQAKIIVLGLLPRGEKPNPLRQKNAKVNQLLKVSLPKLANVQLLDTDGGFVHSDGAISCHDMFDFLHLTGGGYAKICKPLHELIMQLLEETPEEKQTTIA
pPAFAH FP inh – inhibitors of human plasma PAF acetylhydrolase (pPAFAH). recombinant pPAFAH, FP-rhodamine probe fluorescence polarization. 330,000 compounds, 1.5% hits. AID 463082. inhibition, % at 3.39 µM;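 active = inhibition above the mean inhibition across the screen plus 3 SD, cut at about 25% in these data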;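 also: inhibitors block binding of the rhodamine activity-based probe so polarization drops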
PAFAH2 confirm – PAFAH2 (human) inhibition, confirmed | shares compounds with PAFAH2 inh | recombinant PAFAH2, FP-rhodamine activity probe, fluorescence polarization | inhibition, % at 3.39 µM | 2,300 compounds, 65% hits;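 active = mean inhibition over three repeats above a set limit taken from the earlier primary screen, cut at about 30% in these data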;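 also: inhibitor blocks binding of rhodamine activity probe so polarization falls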
Of the large screens only hits and unclear results are named; the others gave an inactive call (follow-up assays come after a bar, where shown). The list is not random: actives were taken first. Their share in the collection is about 2.7%.

CC(C)CNC(=O)COC(=O)c1n[nH]c2ccccc12	PAFAH2 inh 56 | PAFAH2 confirm 39
COc1cccc(NC(=O)COC(=O)c2ccccc2SCC(=O)N2CCCC2)c1	PAFAH2 inh 82 | PAFAH2 confirm 81
CCS(=O)c1ccccc1C(=O)OCC(=O)Nc1ccc2ccccc2c1 (stereo unspecified)	PAFAH2 inh 70 | PAFAH2 confirm 67
COc1cc2c(cc1OC)C(c1ccccc1O)NCC2 (stereo unspecified)	none
Cc1nc(NC(=O)COC(=O)c2ccc(CO)cc2)c(Cl)cc1Cl	PAFAH2 inh 44 | PAFAH2 confirm inactive
O=C1C(=O)N(CCCN2CCOCC2)C(c2ccc(F)cc2)/C1=C(\O)c1ccc2c(c1)OCCO2 (stereo unspecified)	PAFAH2 inh 48 | PAFAH2 confirm inactive
CCOC(=O)n1cc(C(=O)c2ccccc2O)cn1	none
COCCNC(=S)N(C)[C@H]1C[C@H]2c3cc(N4CCN(C)CC4)ccc3CCN2C(=O)[C@H]1[C@H](C)O	none (no result: PAFAH1B3 inh, PAFAH2 inh, PAFAH1B2 FP inh, pPAFAH FP inh)
COc1ccc(/C=N/NC(=O)c2ccc3c(c2)OCO3)c(C(=O)O)c1OC	none
O=C1C(Cl)=C(N2CCCCC2)C(=O)C(Cl)=C1c1cnc(N2CCCCC2)s1	PAFAH2 inh 31 (no result: TCR-CD3 inh, pPAFAH FP inh) | PAFAH2 confirm inactive
CC(C)C(=O)Nc1ccc(C(=O)N/N=C/c2cc(Br)cc(Br)c2O)cc1	none
O=P(c1ccccc1)(c1ccccc1)C(O)c1ccc(Br)cc1 (stereo unspecified)	none
O=C(COC(=O)/C=C/c1ccc(S(=O)(=O)N2CCOCC2)cc1)NC1CCCCCCC1	PAFAH2 inh 53 | PAFAH2 confirm 32
CN(C(=O)[C@H]1O[C@@H](n2cnc3c(=O)[nH]c(N)nc32)[C@H](O)[C@@H]1O)C1CCCCC1	none (no result: PAFAH1B3 inh, PAFAH2 inh, PAFAH1B2 FP inh, pPAFAH FP inh)
COCCN(CCOC)Cc1cc(=O)oc2cc(C)c(Cl)cc12	none (no result: PAFAH1B3 inh, PAFAH2 inh, PAFAH1B2 FP inh, pPAFAH FP inh)
CCOC(=O)C1(Cc2ccccc2)CCN(C2Cc3ccccc3C2)CC1	PAFAH2 inh 33 | PAFAH2 confirm inactive
CC(=O)NS(=O)(=O)c1ccc(NC(=O)CCC(=O)Oc2ccc(C)cc2)cc1	none
Nc1nnc(CC(=O)N/N=C/c2ccc(-c3ccc(Cl)cc3Cl)o2)s1	PAFAH2 inh 50 | PAFAH2 confirm 31
Cc1ccccc1N/C(SCc1ccc(Cl)cc1)=C(/C#N)C(=O)NCc1ccco1	none
CCc1c(O)nc(SCC(=O)NC(C)(C)C)n(-c2ccccc2)c1=O	none
O=C(COC(=O)c1ccc(Br)cc1)NCCC1=CCCCC1	PAFAH2 inh 31 | PAFAH2 confirm 32
CCN(C(=O)COC(=O)c1cc(-c2ccc(C)o2)nc2ccccc12)C1CCS(=O)(=O)C1 (stereo unspecified)	PAFAH2 inh 45 | PAFAH2 confirm inactive
Cc1ccc(SCC(=O)Nc2cccnc2)cc1	none
O=C(COC(=O)c1cc(Br)ccc1O)Nc1ccc2c(c1)OCO2	PAFAH2 inh 37 | PAFAH2 confirm inactive
NC(=O)CSc1oc(-c2ccco2)nc1S(=O)(=O)c1ccc(Br)cc1	none (no result: TCR-CD3 inh)
COc1cc(C(=O)OCC(=O)Nc2cc(S(=O)(=O)N3CCOCC3)ccc2C)ccc1OCC(C)C	PAFAH2 inh 58 | PAFAH2 confirm 49
O=C1NC(=Nc2ccccc2)SC1Cc1ccccc1 (stereo unspecified)	none (no result: PAFAH1B3 inh, PAFAH2 inh, PAFAH1B2 FP inh)
O=C(c1cccc(S(=O)(=O)Nc2ccccc2Cl)c1)N1CCN(c2ccccc2O)CC1	none
Nc1ccc(C(=O)OCc2nc3cc4ccccc4cc3[nH]2)cc1	PAFAH2 inh 85 | PAFAH2 confirm 83
O=C(COC(=O)/C=C/c1ccc(Br)o1)NC1CCCCC1	PAFAH2 inh 77 | PAFAH2 confirm 73
O=C(NCC1CCCO1)c1ccc(Cl)c(NS(=O)(=O)c2ccc(F)cc2)c1 (stereo unspecified)	none (no result: PAFAH1B3 inh, PAFAH2 inh, PAFAH1B2 FP inh, pPAFAH FP inh)
O=C(COC(=O)c1ccc2c(c1)OCCO2)NCCc1ccccc1	PAFAH2 inh 46 | PAFAH2 confirm 41
COc1ccc(/C=C/C(=O)Nc2ccc(C(C)=O)cc2)cc1S(=O)(=O)N1CCOCC1	none (no result: PAFAH1B3 inh, PAFAH2 inh, PAFAH1B2 FP inh, pPAFAH FP inh)
Nc1cc(C(=O)OCC(=O)Nc2cccc(S(=O)(=O)N3CCOCC3)c2)ccc1Cl	PAFAH2 inh 65 | PAFAH2 confirm 58
CCOC(=O)c1sc(=S)n(-c2ccccc2)c1N	none
O=C1CCN(S(=O)(=O)c2ccccc2)CCN1CCOCc1ccc(C(F)(F)F)cc1	none
CC1CCc2sc(C(=O)OCC(=O)NC(C)C)cc2C1 (stereo unspecified)	PAFAH2 inh 31 | PAFAH2 confirm inactive
CCCNC(=O)COC(=O)/C=C/c1ccc(C)o1	PAFAH2 inh 40 | PAFAH2 confirm 37
O=C(NN=Cc1ccc(F)cc1)c1ccccc1NS(=O)(=O)c1cccs1	none
N#CCC(=O)Nc1ccc(C(=O)OCC(=O)C23CC4CC(CC(C4)C2)C3)cc1	PAFAH2 inh 63.2 | PAFAH2 confirm 61.7
CN(C)CCNC(=O)c1cc2c(=O)n(C)c3ccccc3c2n1C	PAFAH2 inh 47 | PAFAH2 confirm inactive
COc1ccc(-c2ccc3c(n2)CCCN3S(=O)(=O)c2ccccc2C)cc1	none (no result: PAFAH1B3 inh, PAFAH2 inh, PAFAH1B2 FP inh, pPAFAH FP inh)
CCCC(C)NC(=O)COC(=O)c1ccccc1SCC(=O)NC(C)CCC (stereo unspecified)	PAFAH2 inh 39 | PAFAH2 confirm 43
Cc1cccc(NC(=S)NNC(=O)c2cccc([N+](=O)[O-])c2)c1	none
COc1cccc(NC(=O)COC(=O)c2ccccc2C(=O)N2CCN(c3ccccc3)CC2)c1	PAFAH2 inh 54 | PAFAH2 confirm 54
O=C(COC(=O)c1ccccc1C(=O)c1ccccc1)NCc1ccc(F)cc1	PAFAH2 inh 43.2 | PAFAH2 confirm 35.6
CCCCCCCOC(=O)c1ccc(OC(=O)c2cccnc2)cc1	PAFAH2 inh 47 | PAFAH2 confirm 32
COC(=O)CC#C[C@@H](C)[C@H](NS(=O)(=O)c1ccc(C)cc1)C(C)(C)C	none (no result: PAFAH1B3 inh, PAFAH2 inh, PAFAH1B2 FP inh, pPAFAH FP inh)
COC(=O)c1sccc1-c1ccc(/C=N/OC(=O)c2cccs2)o1	PAFAH2 inh 50.1 | PAFAH2 confirm inactive
CC(=O)N1C(C)(C)CC(=NOC(=O)c2ccccc2)CC1(C)C	PAFAH2 inh 67 | PAFAH2 confirm 57
O=C(c1ccc(S(=O)(=O)Nc2ccccc2Cl)cc1)N1CCCC1	none
Cc1occc1C(=O)NNS(=O)(=O)c1ccc(Cl)cc1	none
O=C(COC(=O)c1cccc(N2C(=O)C3CC=CCC3C2=O)c1)c1ccccc1 (stereo unspecified)	PAFAH2 inh 35 | PAFAH2 confirm inactive
COc1ccc(/C=C/C(=O)OCC(=O)NC2CCCCCCC2)cc1	PAFAH2 inh 85.5 | PAFAH2 confirm 83.5
Cc1ccccc1NS(=O)(=O)c1cc(C(=O)NCc2ccco2)ccc1C	none
COc1ccccc1N1CCN(Cc2cc(=O)oc3ccccc23)CC1	none (no result: PAFAH1B3 inh, PAFAH2 inh, PAFAH1B2 FP inh, pPAFAH FP inh)
Oc1cccc2oc(=S)[nH]c12	none (no result: pPAFAH FP inh)
CCc1cc(Cn2nc(-c3ccccc3)cc2C(=O)NCc2cccs2)on1	none

Source: PubChem
